Key:
Experiment in all cases: log2 ratio of Biotin-Ahx-Ub-VS probe labelling (fragment/DMSO); higher = less target engagement (more negative = stronger competition), active = hit call of the paper (q ≤ 0.05, log2 ratio ≤ -1)
Conditions in all cases: compound concentration: 200 uM; treatment time: 3 h
[1] = biological target: T1, USP42 (UniProt Q9H9J4)
T1 sequence (whole entry): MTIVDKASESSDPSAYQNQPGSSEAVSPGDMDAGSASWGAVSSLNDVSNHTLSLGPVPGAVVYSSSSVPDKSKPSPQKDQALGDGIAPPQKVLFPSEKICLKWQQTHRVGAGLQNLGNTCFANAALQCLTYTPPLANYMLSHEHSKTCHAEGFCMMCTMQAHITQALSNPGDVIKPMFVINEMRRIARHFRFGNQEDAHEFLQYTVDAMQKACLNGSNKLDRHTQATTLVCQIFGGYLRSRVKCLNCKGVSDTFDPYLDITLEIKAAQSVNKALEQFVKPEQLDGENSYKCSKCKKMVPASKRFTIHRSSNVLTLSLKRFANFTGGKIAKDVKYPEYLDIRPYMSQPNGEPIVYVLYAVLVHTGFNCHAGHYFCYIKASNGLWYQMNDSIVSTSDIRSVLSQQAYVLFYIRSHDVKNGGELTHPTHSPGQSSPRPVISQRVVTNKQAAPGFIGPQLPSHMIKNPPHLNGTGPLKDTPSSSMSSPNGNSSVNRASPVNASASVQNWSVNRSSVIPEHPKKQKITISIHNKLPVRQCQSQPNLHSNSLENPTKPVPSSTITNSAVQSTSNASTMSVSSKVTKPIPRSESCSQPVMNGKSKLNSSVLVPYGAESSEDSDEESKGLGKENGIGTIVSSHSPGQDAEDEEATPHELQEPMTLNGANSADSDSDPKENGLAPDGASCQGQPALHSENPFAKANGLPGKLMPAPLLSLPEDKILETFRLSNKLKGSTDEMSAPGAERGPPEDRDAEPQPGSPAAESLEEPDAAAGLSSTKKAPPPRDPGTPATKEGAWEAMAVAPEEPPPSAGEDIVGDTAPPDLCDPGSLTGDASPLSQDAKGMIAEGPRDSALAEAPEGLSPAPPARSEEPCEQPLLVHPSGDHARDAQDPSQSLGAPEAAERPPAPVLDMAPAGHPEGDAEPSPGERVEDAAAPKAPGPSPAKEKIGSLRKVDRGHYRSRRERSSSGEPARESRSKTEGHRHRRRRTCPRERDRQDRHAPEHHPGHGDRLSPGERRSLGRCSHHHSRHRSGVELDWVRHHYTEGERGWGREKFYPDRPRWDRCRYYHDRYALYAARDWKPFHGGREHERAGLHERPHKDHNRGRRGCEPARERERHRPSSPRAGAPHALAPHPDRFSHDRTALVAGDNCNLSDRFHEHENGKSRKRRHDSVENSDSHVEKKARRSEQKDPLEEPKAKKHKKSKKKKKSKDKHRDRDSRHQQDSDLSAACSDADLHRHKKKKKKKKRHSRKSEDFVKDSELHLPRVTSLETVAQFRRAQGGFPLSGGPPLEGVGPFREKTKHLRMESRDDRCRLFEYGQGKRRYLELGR
Summary of the method: (§1)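 In triplicate, 495 µg of HEK293T lysate per sample was incubated with fragment at 200 µM or vehicle for 3 h. Biotin-Ahx-Ub-VS was then added to 0.5 µM final for 1 h, and labelled DUBs were captured with NeutrAvidin, digested with LysC and trypsin, and measured by diaPASEF LC-MS/MS. Data are average log2 fragment/vehicle ratios by unpaired t-test from global-median-normalised Spectronaut label-free quantities, restricted to proteins with ≥2 unique peptides.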

[2] = biological target: USP46 (UniProt P62068)
Summary of the method: as §1

[3] = biological target: T2, USP47 (UniProt Q96K76)
T2 sequence (whole entry): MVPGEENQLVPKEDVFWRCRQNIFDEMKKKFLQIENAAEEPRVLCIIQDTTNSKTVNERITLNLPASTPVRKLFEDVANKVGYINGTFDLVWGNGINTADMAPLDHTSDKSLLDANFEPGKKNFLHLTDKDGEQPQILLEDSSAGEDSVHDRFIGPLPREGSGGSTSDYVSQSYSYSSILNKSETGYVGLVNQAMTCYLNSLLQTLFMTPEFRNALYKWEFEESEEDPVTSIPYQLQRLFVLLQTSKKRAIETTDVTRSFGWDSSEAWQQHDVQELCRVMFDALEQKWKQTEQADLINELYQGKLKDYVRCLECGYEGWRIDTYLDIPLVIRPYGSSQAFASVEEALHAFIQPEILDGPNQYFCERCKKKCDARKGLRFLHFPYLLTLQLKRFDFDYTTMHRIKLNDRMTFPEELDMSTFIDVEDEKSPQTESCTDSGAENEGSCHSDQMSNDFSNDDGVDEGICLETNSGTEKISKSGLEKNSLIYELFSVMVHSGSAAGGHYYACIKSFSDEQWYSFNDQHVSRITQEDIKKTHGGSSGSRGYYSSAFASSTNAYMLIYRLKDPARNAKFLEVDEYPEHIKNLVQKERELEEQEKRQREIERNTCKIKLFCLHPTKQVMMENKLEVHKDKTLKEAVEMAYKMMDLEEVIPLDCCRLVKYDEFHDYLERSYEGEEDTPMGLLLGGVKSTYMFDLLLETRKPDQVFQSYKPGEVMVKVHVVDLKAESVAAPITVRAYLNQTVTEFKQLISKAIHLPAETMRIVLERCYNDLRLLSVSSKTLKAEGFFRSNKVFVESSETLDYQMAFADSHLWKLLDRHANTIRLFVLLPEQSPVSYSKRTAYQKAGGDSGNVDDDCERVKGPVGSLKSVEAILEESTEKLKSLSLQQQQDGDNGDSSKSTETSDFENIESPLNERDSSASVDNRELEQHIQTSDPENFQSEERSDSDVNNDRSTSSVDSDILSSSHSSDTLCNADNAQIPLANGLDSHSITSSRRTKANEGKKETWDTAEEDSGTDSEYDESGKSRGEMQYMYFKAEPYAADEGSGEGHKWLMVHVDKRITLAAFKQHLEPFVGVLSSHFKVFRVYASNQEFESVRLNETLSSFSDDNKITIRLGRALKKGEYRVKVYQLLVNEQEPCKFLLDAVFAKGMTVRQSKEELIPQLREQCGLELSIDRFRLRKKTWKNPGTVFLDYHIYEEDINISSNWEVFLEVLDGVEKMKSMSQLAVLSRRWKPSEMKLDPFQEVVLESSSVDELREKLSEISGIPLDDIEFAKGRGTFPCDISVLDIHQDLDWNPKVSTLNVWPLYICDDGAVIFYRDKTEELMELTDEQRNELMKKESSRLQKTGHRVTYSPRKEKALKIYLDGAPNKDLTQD
Summary of the method: as §1

[4] = biological target: T3, USP48 (UniProt Q86UV5)
T3 sequence (whole entry): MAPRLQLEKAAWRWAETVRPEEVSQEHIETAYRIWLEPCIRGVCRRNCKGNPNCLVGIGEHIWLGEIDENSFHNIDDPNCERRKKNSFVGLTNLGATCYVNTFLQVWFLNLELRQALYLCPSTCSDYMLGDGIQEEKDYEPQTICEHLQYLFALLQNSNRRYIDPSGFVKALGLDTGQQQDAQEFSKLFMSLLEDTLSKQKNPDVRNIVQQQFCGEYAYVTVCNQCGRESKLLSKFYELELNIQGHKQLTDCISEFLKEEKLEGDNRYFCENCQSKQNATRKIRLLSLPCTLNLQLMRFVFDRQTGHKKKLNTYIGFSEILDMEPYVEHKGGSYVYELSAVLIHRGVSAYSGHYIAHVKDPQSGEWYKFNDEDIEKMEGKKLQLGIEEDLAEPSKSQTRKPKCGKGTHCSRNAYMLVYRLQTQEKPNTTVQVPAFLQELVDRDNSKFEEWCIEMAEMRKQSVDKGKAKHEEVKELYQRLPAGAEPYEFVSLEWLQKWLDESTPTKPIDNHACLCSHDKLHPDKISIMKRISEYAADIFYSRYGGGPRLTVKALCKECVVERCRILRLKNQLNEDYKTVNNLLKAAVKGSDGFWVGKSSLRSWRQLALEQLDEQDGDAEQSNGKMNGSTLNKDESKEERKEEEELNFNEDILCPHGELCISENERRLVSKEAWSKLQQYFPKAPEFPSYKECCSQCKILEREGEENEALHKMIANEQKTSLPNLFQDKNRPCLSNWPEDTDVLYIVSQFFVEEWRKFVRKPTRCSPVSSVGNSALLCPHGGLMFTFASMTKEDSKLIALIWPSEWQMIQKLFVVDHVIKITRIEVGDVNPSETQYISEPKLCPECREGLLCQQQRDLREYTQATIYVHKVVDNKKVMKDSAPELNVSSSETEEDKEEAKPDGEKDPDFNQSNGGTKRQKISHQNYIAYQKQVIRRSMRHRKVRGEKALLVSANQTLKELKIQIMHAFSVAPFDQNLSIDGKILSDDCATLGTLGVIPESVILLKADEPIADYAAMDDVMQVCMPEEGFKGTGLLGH
Summary of the method: as §1

[5] = biological target: T4, USP5 (UniProt P45974)
T4 sequence (whole entry): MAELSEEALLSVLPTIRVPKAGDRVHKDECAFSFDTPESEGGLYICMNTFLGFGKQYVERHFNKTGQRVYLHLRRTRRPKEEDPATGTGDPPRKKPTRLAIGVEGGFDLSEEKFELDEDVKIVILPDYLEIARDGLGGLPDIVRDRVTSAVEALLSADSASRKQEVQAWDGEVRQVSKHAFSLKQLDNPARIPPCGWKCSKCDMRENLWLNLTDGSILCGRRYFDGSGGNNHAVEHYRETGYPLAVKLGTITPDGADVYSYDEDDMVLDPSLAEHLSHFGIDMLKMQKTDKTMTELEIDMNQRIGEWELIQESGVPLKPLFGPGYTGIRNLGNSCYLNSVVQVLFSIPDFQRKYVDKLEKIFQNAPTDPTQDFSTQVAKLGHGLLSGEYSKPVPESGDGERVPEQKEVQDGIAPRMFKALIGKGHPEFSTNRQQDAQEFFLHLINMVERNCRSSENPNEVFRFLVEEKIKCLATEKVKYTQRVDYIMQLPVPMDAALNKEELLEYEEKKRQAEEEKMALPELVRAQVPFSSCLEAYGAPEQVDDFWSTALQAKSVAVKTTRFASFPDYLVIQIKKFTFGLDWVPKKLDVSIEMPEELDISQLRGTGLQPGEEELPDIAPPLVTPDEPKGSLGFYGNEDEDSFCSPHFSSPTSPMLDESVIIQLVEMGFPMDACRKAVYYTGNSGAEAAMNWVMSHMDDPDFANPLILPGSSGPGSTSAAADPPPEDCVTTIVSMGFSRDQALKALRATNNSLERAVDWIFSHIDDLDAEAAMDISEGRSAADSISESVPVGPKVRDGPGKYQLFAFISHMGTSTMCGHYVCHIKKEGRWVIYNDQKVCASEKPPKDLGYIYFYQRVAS
Summary of the method: as §1

[6] = biological target: USP54 (UniProt Q70EL1)
Summary of the method: as §1

[7] = biological target: USP7 (UniProt Q93009)
Summary of the method: as §1

[8] = biological target: T5, USP8 (UniProt P40818)
T5 sequence (whole entry): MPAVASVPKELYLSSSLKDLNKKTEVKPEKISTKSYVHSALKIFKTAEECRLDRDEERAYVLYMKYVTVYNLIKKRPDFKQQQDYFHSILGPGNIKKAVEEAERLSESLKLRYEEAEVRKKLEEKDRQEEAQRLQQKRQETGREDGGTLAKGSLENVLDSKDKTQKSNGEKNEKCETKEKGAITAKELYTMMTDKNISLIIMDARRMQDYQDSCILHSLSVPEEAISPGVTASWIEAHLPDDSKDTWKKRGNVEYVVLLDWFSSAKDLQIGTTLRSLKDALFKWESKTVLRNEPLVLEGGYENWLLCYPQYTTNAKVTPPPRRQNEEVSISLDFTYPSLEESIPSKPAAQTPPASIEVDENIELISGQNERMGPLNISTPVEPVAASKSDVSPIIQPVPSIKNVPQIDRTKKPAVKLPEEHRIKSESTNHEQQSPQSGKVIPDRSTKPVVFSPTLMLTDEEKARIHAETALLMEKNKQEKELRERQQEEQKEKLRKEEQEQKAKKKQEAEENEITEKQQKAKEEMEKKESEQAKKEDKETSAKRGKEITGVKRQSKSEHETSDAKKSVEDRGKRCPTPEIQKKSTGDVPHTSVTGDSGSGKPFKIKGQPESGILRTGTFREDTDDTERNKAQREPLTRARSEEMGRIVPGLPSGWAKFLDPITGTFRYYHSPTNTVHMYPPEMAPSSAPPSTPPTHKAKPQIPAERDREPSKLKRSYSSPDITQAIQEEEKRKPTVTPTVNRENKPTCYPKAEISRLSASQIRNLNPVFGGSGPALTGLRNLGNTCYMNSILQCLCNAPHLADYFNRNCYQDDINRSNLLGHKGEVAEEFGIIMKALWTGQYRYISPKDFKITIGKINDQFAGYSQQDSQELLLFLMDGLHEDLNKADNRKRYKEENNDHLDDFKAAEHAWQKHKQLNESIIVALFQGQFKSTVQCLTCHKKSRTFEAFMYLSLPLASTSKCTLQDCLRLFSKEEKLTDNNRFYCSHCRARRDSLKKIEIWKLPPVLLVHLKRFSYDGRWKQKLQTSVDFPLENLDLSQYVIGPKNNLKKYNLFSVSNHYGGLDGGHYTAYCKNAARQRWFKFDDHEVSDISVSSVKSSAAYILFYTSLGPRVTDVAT
Summary of the method: as §1

Measured: log2 ratio of Biotin-Ahx-Ub-VS probe labelling

Chain of USP7 (Q93009 whole entry, looked up): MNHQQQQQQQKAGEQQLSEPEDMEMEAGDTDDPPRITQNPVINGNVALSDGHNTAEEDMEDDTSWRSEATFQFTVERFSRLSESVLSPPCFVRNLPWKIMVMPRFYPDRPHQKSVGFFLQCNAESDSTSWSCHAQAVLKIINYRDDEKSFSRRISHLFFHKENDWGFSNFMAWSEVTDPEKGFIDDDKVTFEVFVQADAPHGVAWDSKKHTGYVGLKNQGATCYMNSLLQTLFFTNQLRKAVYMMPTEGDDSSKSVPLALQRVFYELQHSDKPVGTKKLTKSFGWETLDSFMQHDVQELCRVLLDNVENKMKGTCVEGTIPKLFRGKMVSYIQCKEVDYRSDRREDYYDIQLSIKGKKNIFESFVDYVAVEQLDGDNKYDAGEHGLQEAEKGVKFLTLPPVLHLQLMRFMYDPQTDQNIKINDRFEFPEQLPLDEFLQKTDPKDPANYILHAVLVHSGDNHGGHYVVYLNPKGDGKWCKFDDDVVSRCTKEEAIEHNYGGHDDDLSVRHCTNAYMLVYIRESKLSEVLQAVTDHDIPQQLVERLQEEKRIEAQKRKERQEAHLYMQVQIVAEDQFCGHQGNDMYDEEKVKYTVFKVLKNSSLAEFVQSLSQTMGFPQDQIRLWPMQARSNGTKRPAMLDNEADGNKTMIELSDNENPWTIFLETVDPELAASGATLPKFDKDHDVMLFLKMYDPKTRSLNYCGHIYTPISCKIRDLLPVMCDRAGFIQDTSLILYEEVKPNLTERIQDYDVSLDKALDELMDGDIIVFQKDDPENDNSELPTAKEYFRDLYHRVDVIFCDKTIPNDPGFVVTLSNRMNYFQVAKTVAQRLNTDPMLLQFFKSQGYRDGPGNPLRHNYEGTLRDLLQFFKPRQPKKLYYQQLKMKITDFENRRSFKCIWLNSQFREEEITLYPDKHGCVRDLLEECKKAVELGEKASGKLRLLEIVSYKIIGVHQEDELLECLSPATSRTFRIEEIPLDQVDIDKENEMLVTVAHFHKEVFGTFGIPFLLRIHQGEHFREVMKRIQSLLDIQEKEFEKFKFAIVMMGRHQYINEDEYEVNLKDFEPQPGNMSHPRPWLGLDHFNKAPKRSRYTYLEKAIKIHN
Chain of USP46 (P62068 whole entry): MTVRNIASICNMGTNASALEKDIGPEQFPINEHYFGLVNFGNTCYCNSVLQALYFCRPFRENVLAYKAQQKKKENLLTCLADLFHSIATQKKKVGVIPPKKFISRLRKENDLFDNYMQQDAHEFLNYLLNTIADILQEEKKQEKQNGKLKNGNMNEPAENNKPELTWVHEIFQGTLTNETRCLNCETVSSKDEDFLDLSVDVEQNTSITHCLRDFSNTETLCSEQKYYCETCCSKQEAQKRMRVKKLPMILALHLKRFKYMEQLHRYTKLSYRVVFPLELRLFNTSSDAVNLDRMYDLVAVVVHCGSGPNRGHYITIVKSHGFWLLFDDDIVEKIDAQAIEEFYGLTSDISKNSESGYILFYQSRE
Chain of USP54 (Q70EL1 whole entry): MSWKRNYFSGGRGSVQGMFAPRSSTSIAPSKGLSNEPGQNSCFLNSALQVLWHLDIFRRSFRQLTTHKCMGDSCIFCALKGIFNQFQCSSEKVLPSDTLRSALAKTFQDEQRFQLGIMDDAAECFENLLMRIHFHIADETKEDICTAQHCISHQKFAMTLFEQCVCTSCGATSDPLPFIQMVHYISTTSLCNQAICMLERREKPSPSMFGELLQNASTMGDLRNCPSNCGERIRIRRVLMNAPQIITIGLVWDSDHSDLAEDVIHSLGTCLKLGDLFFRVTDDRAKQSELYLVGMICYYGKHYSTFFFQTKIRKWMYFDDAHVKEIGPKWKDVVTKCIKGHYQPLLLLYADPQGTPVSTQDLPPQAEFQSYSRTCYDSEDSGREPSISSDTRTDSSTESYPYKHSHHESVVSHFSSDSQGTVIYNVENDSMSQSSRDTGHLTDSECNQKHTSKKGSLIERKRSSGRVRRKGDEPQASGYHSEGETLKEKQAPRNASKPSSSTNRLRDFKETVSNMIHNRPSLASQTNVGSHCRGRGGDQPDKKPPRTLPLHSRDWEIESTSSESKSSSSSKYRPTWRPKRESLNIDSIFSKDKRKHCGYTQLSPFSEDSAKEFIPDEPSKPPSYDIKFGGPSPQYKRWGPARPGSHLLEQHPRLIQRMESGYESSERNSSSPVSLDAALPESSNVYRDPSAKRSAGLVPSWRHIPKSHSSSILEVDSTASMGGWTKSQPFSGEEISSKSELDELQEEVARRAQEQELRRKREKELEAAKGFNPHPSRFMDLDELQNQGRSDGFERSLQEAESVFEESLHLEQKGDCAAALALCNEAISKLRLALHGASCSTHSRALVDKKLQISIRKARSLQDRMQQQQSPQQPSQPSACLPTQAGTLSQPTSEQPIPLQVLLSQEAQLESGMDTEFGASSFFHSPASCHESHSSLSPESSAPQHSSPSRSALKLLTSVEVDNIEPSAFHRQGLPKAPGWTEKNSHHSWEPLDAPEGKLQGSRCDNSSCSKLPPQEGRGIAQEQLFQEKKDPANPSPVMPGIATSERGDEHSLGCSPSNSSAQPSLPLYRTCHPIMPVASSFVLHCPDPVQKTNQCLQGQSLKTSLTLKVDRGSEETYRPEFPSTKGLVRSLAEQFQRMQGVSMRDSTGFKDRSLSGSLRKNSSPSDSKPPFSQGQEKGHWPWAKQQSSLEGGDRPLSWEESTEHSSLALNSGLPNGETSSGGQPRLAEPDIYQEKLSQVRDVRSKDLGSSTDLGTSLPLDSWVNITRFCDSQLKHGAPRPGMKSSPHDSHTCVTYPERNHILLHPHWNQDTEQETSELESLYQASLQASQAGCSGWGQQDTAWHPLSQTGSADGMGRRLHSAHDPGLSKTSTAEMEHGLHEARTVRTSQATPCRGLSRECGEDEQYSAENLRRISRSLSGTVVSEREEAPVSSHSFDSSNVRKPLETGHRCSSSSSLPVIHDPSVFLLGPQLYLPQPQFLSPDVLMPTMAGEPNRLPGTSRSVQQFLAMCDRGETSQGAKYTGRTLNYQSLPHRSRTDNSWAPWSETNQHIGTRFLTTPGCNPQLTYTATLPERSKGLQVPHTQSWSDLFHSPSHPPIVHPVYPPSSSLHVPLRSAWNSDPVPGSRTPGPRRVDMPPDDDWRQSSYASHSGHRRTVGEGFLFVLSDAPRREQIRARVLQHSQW

O=C(CCl)Nc1cc2c(cc1Cl)OCCCO2
inactive: [1] 0.621 | [2] 0.0317 | [3] -0.676 | [4] -0.438 | [5] 0.232 | [6] -0.0568 | [7] -0.0845 | [8] -0.029
